Where “and” joins values, the source holds several entries; their conditions need not be identical. Identical values can stand only once. Among all 360,000 compounds or so, about 16,000 (4.4%) were called active. Inconclusive results (about 9%) are left out. The call rests on the fitted dose curve; in most records, active means well fitted inhibition curve with a large enough effect; inconclusive means small, poorly fitted or top-dose-only effect; inactive means no such curve, though single readings can be large or run the other way. The entries come from a sample that favours actives as a whole. Where a call stands in place of a potency, no number is given. Where a structure was tested more than once in an assay, its records may differ in their call.
These molecules were tested against Bromodomain adjacent to zinc finger domain protein 2B (Homo sapiens) (UniProt Q9UIF8) (assay: qHTS Assay for Inhibitors of BAZ2B). Conditions: AlphaScreen BAZ2B-H3K14Ac peptide displacement; series mostly up to 114 µM.
Summary of the method: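 Compounds, titrated to a top concentration of 110 uM, were incubated 30 min at room temperature with preformed BAZ2B/acetyl-K14 H3 peptide complex (50 nM each). Proximity signal was measured by AlphaScreen after 20 min with beads.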
Further: nearly all actives have a fitted effect of over 60% in size.
Potency means the concentration at half of the fitted maximal effect.

Chain of Bromodomain adjacent to zinc finger domain protein 2B (Homo sapiens) (Q9UIF8 whole entry, looked up, the tested form may be a part): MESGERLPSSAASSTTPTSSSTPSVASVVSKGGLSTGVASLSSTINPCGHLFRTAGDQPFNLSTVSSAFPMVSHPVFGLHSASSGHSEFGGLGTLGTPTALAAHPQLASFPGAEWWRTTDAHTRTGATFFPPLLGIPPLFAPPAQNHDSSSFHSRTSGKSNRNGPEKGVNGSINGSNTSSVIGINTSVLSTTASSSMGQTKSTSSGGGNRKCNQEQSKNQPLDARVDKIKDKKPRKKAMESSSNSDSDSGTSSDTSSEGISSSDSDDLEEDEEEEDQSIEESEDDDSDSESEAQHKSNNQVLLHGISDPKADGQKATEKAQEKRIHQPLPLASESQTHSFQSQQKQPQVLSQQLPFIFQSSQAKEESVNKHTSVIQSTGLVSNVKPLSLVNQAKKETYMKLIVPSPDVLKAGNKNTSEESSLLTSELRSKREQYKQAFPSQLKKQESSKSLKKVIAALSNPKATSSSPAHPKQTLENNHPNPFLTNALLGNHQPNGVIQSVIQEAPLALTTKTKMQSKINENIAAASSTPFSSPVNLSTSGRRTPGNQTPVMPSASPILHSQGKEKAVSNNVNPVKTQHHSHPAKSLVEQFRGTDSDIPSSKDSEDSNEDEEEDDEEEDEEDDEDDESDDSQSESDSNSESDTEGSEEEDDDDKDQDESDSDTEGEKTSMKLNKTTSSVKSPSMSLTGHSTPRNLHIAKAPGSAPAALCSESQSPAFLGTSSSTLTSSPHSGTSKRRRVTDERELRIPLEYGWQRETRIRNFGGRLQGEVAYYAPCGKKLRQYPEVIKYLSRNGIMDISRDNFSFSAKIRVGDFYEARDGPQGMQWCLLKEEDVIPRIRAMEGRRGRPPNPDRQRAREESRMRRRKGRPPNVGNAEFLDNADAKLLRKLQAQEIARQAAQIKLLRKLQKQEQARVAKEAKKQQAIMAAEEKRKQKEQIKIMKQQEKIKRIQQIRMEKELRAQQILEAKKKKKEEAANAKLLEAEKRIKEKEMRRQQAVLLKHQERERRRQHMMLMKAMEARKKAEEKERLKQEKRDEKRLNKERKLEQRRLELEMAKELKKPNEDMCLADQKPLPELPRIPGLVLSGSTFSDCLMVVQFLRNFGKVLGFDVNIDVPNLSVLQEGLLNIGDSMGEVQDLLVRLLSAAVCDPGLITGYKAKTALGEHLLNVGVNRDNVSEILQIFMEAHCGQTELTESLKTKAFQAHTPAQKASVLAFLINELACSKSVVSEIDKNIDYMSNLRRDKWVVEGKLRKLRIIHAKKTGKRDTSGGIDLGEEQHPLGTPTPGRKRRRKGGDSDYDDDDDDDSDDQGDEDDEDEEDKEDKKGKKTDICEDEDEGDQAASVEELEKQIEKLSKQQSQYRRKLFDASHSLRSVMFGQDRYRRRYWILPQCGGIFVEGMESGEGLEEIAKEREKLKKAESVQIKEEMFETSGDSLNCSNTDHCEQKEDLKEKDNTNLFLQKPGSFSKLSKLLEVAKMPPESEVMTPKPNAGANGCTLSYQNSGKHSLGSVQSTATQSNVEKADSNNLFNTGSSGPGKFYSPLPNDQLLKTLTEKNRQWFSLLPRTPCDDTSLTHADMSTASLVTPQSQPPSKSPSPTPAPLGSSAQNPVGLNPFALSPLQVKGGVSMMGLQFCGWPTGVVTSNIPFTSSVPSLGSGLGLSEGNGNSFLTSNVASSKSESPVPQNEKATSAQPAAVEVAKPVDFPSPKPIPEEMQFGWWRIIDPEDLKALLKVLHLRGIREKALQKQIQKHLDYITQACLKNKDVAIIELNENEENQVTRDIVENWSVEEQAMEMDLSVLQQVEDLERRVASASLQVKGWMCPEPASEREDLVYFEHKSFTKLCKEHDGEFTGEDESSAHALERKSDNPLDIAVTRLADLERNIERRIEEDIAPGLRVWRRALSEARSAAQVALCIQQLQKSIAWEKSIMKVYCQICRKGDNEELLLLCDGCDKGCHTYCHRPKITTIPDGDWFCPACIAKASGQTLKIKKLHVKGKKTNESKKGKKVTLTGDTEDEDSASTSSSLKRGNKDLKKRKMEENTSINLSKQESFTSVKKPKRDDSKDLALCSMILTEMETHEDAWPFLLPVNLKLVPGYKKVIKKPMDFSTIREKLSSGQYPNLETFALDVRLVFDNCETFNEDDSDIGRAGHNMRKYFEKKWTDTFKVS

Row | SMILES | Potency
1 | COc1ccccc1CN1CCN(C(c2ccccc2)c2ccccc2)CC1 | 79.4 µM (active)
2 | N#C/C(=C/c1ccc(N2CCOCC2)o1)C(=O)N1CCOCC1 | inactive
3 | Cc1cccc(C)c1-n1c(C)cc(/C=C2\C(=O)NN(c3ccccc3)C2=O)c1C | 14.1 µM (active)
4 | CCCOc1ccccc1C1CC(=O)Nc2cc3c(cc21)OCO3 (stereo unspecified) | 28.2 µM (active)
5 | CCOC(=O)c1c(C)[nH]c(C)c1S(=O)(=O)NCC(=O)NCc1cccc(C)c1 | inactive
6 | CN1C(=O)c2[nH]nc(-c3ccc(F)cc3)c2C1c1ccccn1 (stereo unspecified) | inactive
7 | CC(C)(C)OC(=O)N1CCC(c2c(C(=O)NCCc3ccsc3)cnn2-c2ccc(F)cc2F)CC1 | inactive
8 | O=C(Nc1nnc(CCOCCOCCc2nnc(NC(=O)c3ccco3)s2)s1)c1ccco1 | inactive
9 | Cc1ccc2onc(CC(=O)N3CCN(c4ccc(Cl)cc4)CC3)c2c1 | inactive
10 | CCOc1ccc(CNC(=O)C2CCCN(S(=O)(=O)N(CC)c3ccc(OCC)cc3)C2)cc1 (stereo unspecified) | inactive
11 | O=C(CC1N=C2c3ccccc3N=C(SCc3ccc(F)cc3)N2C1=O)NCc1cccs1 (stereo unspecified) | inactive
12 | CCOc1ccc(-c2cc(C)n3nc(C(=O)Nc4ccc(C)c(C)c4)cc3n2)cc1 | inactive
13 | CN(c1cccc(NC(=O)Nc2ccc(Cl)cc2)c1)S(C)(=O)=O | inactive
14 | O=S(=O)(N/N=C\c1cccn1-c1ccccc1)c1ccc2ccccc2c1 | 35.5 µM (active)
15 | COC(=O)c1cn(C(=O)c2ccc(Cl)cc2)c2ccccc12 | inactive
16 | COC(=O)c1c(NC(=O)c2c(Cl)cnn2C)sc(C)c1C | inactive
17 | CCOCCCNCc1ccc(OCc2ccc(F)cc2)c(OC)c1 | inactive
18 | Cc1cccc(C(=O)OCC(=O)Nc2ccc(F)cc2)c1 | inactive
19 | CC1Cc2cc(S(=O)(=O)CCC(=O)NCc3ccc(Cl)cc3)ccc2N1C(=O)C1CC1 (stereo unspecified) | inactive
20 | CCOc1cccc2c1N[C@@H](c1ccc(C(=O)O)cc1)[C@H]1CC=C[C@@H]21 | 15.8 µM (active)
21 | COc1ccc(-n2c(=O)[nH]c3cc(C(=O)NCCc4ccc(OC)c(OC)c4)ccc3c2=O)c(OC)c1 | inactive
22 | O=C(NCCCn1ccnc1)c1ccccc1F | inactive
23 | NC(=O)N/N=C\c1cccs1 | inactive
24 | O=[N+]([O-])c1ccc(N2CCN(c3ccc(O)cc3)CC2)c(Cl)c1 | 20 µM (active)

Row | SMILES | Potency
25 | CCOc1ccccc1CNS(=O)(=O)c1cc(-c2cc(C)no2)ccc1C | inactive
26 | CCc1ccc(NC(=O)CCCc2nnc3n(CCCOC)c(=O)c4sccc4n23)cc1 | inactive
27 | CCN(C(=O)Cn1cc(S(=O)(=O)N2CCN(c3ccccc3F)CC2)c2ccccc2c1=O)c1ccc(C)c(C)c1 | inactive
28 | CCS(=O)(=O)c1nc(S(=O)(=O)c2ccc(C)cc2)c(NCc2ccc(Cl)cc2)s1 | inactive
29 | CCCSc1ncc(Cl)c(C(=O)Nc2sc3c(c2C(=O)NCCOC)CCCC3)n1 | inactive
30 | CN(C)CCCn1c(-c2ccc(Cl)cc2)csc1=Nc1ccccc1 | 12.6 µM (active)
31 | COC(=O)/C(NC(C)=O)=C(\C)c1ccc(Cl)cc1 | inactive
32 | O=S(=O)(c1ccc(Br)cc1)c1nnn2c1nc(N1CCOCC1)c1sccc12 | inactive
33 | CCOc1ccc(-n2c(O)c(/C=N/c3ccnn3Cc3ccncc3)c3ccccc3c2=O)cc1 | inactive
34 | Cc1nc2ccn(Cc3cccnc3)c(=O)c2cc1C(=O)N1CCN(c2ccccc2F)CC1 | inactive
35 | O=C(CNC(=O)c1ccc2ccccc2c1)Nc1ncccc1O | 50.1 µM (active)
36 | COc1ccccc1OCC(=O)O/N=C(\N)c1ccccn1 | inactive
37 | CC1CC(C)CN(S(=O)(=O)c2cccc3nonc23)C1 (stereo unspecified) | inactive
38 | CC1CCN(S(=O)(=O)c2ccc3c(ccn3CCC(=O)NCc3ccc(N(C)C)cc3)c2)CC1 | 28.2 µM (active)
39 | CC(O)c1ccc(OCCN(C)c2ccccn2)cc1 (stereo unspecified) | inactive
40 | CCOc1ccc(C2C(C(=O)Nc3ccc(Cl)cc3)=C(C)Nc3nc(C(F)(F)F)nn32)cc1 (stereo unspecified) | inactive
41 | CN(C)S(=O)(=O)c1ccc(C(=O)N(Cc2cccnc2)c2nc3c(F)cc(F)cc3s2)cc1 | inactive
42 | COc1cc(NS(=O)(=O)c2ccc3c(c2)OCC(C(=O)N2CCCC2)O3)cc(OC)c1 (stereo unspecified) | inactive
43 | O=C(N/N=C/c1ccccc1O)C1CCCC1 | inactive
44 | Cc1ccc(Cc2nc3ccccc3nc2SCC(=O)Nc2cccc(C(F)(F)F)c2)cc1 | inactive
45 | Cc1ccc(CNC(=O)CCc2c(C)nc3nc(CNC(=O)OC(C)(C)C)nn3c2C)cc1 | inactive
46 | O=C1N=C(N2CCCC2)S/C1=C\c1cccc(Br)c1 | inactive
47 | Cc1c(C(=O)c2cccc([N+](=O)[O-])c2)c2ccccn2c1CCC#N | 50.1 µM (active)
48 | CCOC(=O)C1C(c2ccc(Cl)cc2)NC(=S)NC1(O)C(F)(F)F (stereo unspecified) | inactive

Row | SMILES | Potency
49 | COc1ccc(/C=C(\C#N)c2c[nH]c3ccccc23)cc1 | inactive
50 | OC(CNCCc1ccc(Cl)cc1Cl)COc1ccccc1 (stereo unspecified) | 70.8 µM (active)
51 | CCCn1c(NCc2ccccc2F)nc2ccccc21 | inactive
52 | Cc1ccc2c(=O)cc(C(=O)Nc3sc4c(c3C(=O)NCc3cccnc3)CCCC4)oc2c1 | inactive
53 | CC1CN(CCOc2ccccc2[N+](=O)[O-])CC(C)O1 (stereo unspecified) | 25.1 µM (active)
54 | COc1ccc(CNc2nc(-c3ccc(Cl)cc3)nn2C(=O)c2ccccc2)cc1 | inactive
55 | Brc1ccc(OCCn2ccnc2)cc1 | inactive
56 | CC(C)c1ccc2c(c1)c(SC(C)(C)C)c(CC(C)(C)C(=O)O)n2Cc1ccc(Cl)cc1 | inactive and 50.1 µM (active)
57 | Cc1sc2nc(CSCC(=O)NC3CCCCC3)[nH]c(=O)c2c1C | inactive
58 | Cn1c(Nc2ccccc2)cc(=O)n(C)c1=O | inactive
59 | COc1cc(CN2CCCN(C)CC2)c([N+](=O)[O-])cc1OC | inactive
60 | CN1C2CCC1CC(NC(=O)c1ccc([N+](=O)[O-])cc1)C2 (stereo unspecified) | inactive
61 | CN(C)C(=O)c1nc2ccc(Cl)cn2c1CN1CCN(c2ncccn2)CC1 | inactive
62 | Fc1ccc(C(Nc2ccc(Cl)c(C(F)(F)F)c2)c2nnc(-c3ccccc3)o2)cc1 (stereo unspecified) | inactive
63 | Cc1ccccc1Nc1nc(-c2cccnc2)cs1 | 39.8 µM (active)
64 | O=C(Cc1ccc(Cl)cc1)NCC(c1cccs1)S(=O)(=O)c1ccc(Cl)cc1 (stereo unspecified) | inactive
65 | O=[N+]([O-])c1ccc(N2CCN(CC(O)COc3ccccc3)CC2)cc1 (stereo unspecified) | inactive
66 | Cc1cccc(N2CCN(C3=C(c4ccccc4)C(=O)c4ccccc43)CC2)c1C | 2.24 µM (active)
67 | COc1ccc(CNC(=O)C(C)n2nc(C)c3c(C)n(-c4ccccc4)nc3c2=O)c(OC)c1 (stereo unspecified) | inactive
68 | CCOc1ccc(OCC)c(NC(=O)c2c(C)nn(-c3ccccc3)c2-n2cccc2)c1 | inactive
69 | COc1cccc(-c2nn(-c3ccccc3)cc2/C=C(\C#N)C(=O)NCCCn2ccnc2)c1 | 50.1 µM (active)
70 | CCOc1ccc2oc(=O)cc(CN3CCN(C(=O)c4ccc(F)cc4)CC3)c2c1 | inactive
71 | Cc1ccc(CN(C(=O)c2ccccc2[N+](=O)[O-])c2ccccn2)cc1 | inactive
72 | COc1ccc2ccccc2c1CNc1nnnn1C | inactive

Row | SMILES | Potency
73 | COc1ccc(-c2nc(SCC(=O)N3CCCCC3C)n[nH]2)cc1 (stereo unspecified) | inactive
74 | CCOc1ccc(S(=O)(=O)c2cn(Cc3ccccc3)c3ccc(OCC)cc3c2=O)cc1 | inactive
75 | Cc1cc(F)ccc1NC(=S)NCCc1ccccc1 | inactive
76 | COc1cccc(OCC(O)CN2CCN(CCO)CC2)c1 (stereo unspecified) | inactive
77 | CNCC(O)CN1CCN(c2ccccc2OC)CC1 (stereo unspecified) | inactive
78 | Cc1cc(Cl)ccc1NC(=O)Cc1ccc(NC(=O)N2CCCCc3ccccc32)cc1 | inactive
79 | CCOC(=O)C1CCN(c2ccc(C(=O)O)cc2[N+](=O)[O-])CC1 | inactive
80 | CCc1ccccc1NC(=O)Cn1c(=O)n(CC2CCC(C(=O)NCCc3ccccc3)CC2)c(=O)c2ccccc21 (stereo unspecified) | inactive
81 | CCCOc1ccc2c3c(c(=O)oc2c1OCCC)CCC3 | inactive
82 | COc1ccccc1CCNC(=O)c1cccn1-c1nnc(N2CCCCC2)s1 | inactive
83 | CCN1CCN(C(c2cccnc2)c2cc(Cl)c3cccnc3c2O)CC1 (stereo unspecified) | 11.2 µM (active)
84 | Cc1ccccc1Nc1c(-c2ccccc2)nc2ncccn12 | inactive
85 | CN(C)[C@@H]1C(=O)C(C(N)=O)=C(O)[C@@]2(O)C(=O)C3=C(O)c4c(O)ccc(Cl)c4[C@@H](O)[C@H]3C[C@@H]12 | 10 µM (active)
86 | Cc1cc(-c2ccc(C)c(S(=O)(=O)N3c4ccccc4CC3C)c2)on1 (stereo unspecified) | inactive
87 | O=C(CNC(=O)C1COc2ccccc2O1)N/N=C/c1cc(Br)c(O)c(Br)c1 (stereo unspecified) | inactive
88 | Cc1ccc2nc(N(CCN(C)C)C(=O)C3=COCCO3)sc2c1 | inactive
89 | O=C(CSc1nc2ccccc2nc1Cc1ccccc1)N1CCCCC1 | inactive
90 | O=C(c1cc(C(=O)N2CCN(c3ccc(F)cc3)CC2)cc([N+](=O)[O-])c1)N1CCN(c2ccc(F)cc2)CC1 | inactive
91 | Cc1cccc(N=Nc2c(O)[nH]c3ccc(F)cc23)c1 | inactive
92 | CCOc1ccc(CCNC(=O)c2ccc3c(c2)sc2nc(-c4ccc(F)cc4)cn23)cc1OCC | inactive
93 | Cc1cc(C)cc(NC(=O)CCS(=O)(=O)c2cc3c4c(c2)CCN4C(=O)CC3)c1 | inactive
94 | CC(C)(C)N(CC#CCC(O)(c1ccccc1)C1CCCC1)CCO (stereo unspecified) | 79.4 µM (active)
95 | CN(C(=O)CN1C(=O)/C(=C/c2ccc(Cl)cc2)SC1=S)C1CCS(=O)(=O)C1 (stereo unspecified) | inactive
96 | Cc1cc(C)cc(NC(=S)NCc2ccc(F)cc2)c1 | inactive
